Data as given in PubChem BioAssay AID463173 (ICCB-Longwood Screening Facility, Harvard Medical School, 2010).
Screen size: about 52,000 compounds; about 4,300 (8.3%) were called active. Cut-off read from the data, not from the text of the source: active = survival mostly below about 52% (no sharp cut-off); inactive = mostly above about 56%. The sample as a whole holds a higher share of actives than the screen did.

test system: DeltatarO mutant; test: S. aureus survival, RN4220 and DeltatarO strains – OD600, teichoic acid synthesis inhibitors, primary screen (AID 463173); details: S. aureus RN4220 wild type/DeltatarO growth, OD600, 18 h, hits give low values, screened at 18.75 µg/mL (by protocol)

SMILES | survival
Cc1cc(N(C)Cc2ccccc2)n2nc(-c3ccc(C(C)(C)C)cc3)nc2n1 | 39% (active)
CCC(Cn1nnc2ccccc2c1=O)NC(=O)Nc1cc(OC)cc(OC)c1 (stereo unspecified) | 88% (inactive)
CCSc1ncc(Cl)c(C(=O)N2CCN(c3ccc(OC)cc3)CC2)n1 | 83% (inactive)
COc1ccc(N2CCN(C(=O)Nc3ccc(Cl)cc3)CC2)cc1 | 168% (inactive)
Clc1ccc(-c2noc(-c3cccnc3NCc3ccco3)n2)cc1 | 61% (inactive)
O=C(CN1CCCC1)N1N=C(c2cccs2)CC1c1cccs1 (stereo unspecified) | 86% (inactive)
CCOC(=O)Cc1ccc(NC(=O)N(Cc2ccc(OC)cc2)C2CCN(C(C)=O)CC2)cc1 | 88% (inactive)
CCN1C(=O)c2ccccc2Sc2ccc(NC(=O)Nc3ccc(Br)c(C)c3)cc21 | 71% (inactive)
CCCSc1oc(-c2cccs2)nc1S(=O)(=O)c1ccc(C)cc1 | 41% (inactive)
CCOc1ccc(OCC)c(NS(=O)(=O)c2c(C(=O)N3CCC(C)CC3)c(C)n(C)c2C)c1 | 8% (active)
COc1ccc(CCNC(=O)CCc2cn(Cc3ccc(C)cc3)c3ccccc23)c(OC)c1OC | 52% (inactive)
CCc1ccc(S(=O)(=O)c2cn(Cc3ccccc3F)c3cc(OC)c(OC)cc3c2=O)cc1 | 70% (inactive)
COc1ccc(-c2noc(-c3ccc(NCc4ccco4)c([N+](=O)[O-])c3)n2)cc1 | 43% (inactive)
CCc1ccc(-c2cn3c(n2)sc2cc(C(=O)NCC(C)c4ccccc4)ccc23)cc1 (stereo unspecified) | 69% (inactive)
COc1cccc(Nc2sc(C(=O)c3ccc(F)cc3)c(N)c2C(=O)NCc2ccc(Cl)cc2)c1 | 8% (active)
Cc1ccccc1Nc1nnc(-c2ccc(C)c(S(=O)(=O)N3CCOCC3)c2)c2ccccc12 | 85% (inactive)
CC(C)OCCCNC(=O)c1ccc(-n2c(-c3ccccc3)cc3c2CCCC3)cc1 | 75% (inactive)
COc1ccc(CNC(=O)CSc2nc(-c3ccc(OC)cc3)cc(C(F)(F)F)n2)cc1 | 83% (inactive)
Nc1ccc(-c2ccc(N)cc2C(F)(F)F)c(C(F)(F)F)c1 | 91% (inactive)

SMILES | survival
CCCOc1cccc(C(=O)N(Cc2sccc2C)C2CCS(=O)(=O)C2)c1 (stereo unspecified) | 110% (inactive)
COc1cc(OC)c(C2Nc3c(C)cccc3-c3cc(C)nn32)cc1OC (stereo unspecified) | 184% (inactive)
CCc1ccc2nc(N3CCCCC3)c(C#N)cc2c1 | 88% (inactive)
CCn1c(=O)cc(OCC(=O)NCc2ccccc2Cl)c2ccccc21 | 40% (active)
Cc1ccccc1C(=O)Nc1ccc(OCc2cc(=O)n3ccccc3n2)cc1 | 54% (inactive)
CN(C)S(=O)(=O)c1ccc(C(=O)NCCSc2c(-c3ccccc3)[nH]c3ccccc23)cc1 | 68% (inactive)
COc1cccc(CNC(=O)c2nn(-c3ccccc3Cl)nc2CO)c1 | 85% (inactive)
CC1CN(C(=O)C(C)Sc2nc(-c3ccccc3)cc(C(F)(F)F)n2)CC(C)O1 (stereo unspecified) | 78% (inactive)
CCOC(=O)c1cc(C)n(CC2CCC(C(=O)Nc3ccc(C)c(F)c3)CC2)c1C (stereo unspecified) | 64% (inactive)
CC(=O)c1cccc(NC(=O)CN2C(=O)c3ccccc3Sc3ncccc32)c1 | 95% (inactive)
Cc1ccc2nc(Cl)c3cc(C(=O)NC4CCC(C)CC4)sc3c2c1 (stereo unspecified) | 57% (inactive)
CCOC(=O)c1c(S(=O)(=O)N2CCCC(C(=O)Nc3ccc(OCC)cc3)C2)c(C)n(C)c1C (stereo unspecified) | 99% (inactive)
COc1ccc(CNC(=O)c2cc3oc4ccccc4c3n2C)cc1OC | 43% (active)
CCN(C(=O)c1cnc(N2CCOCC2)c2ccccc12)c1cc(C)ccc1C | 94% (inactive)
O=C(CN1CCN(Cc2ccccc2Cl)C1=O)NCCc1ccc(Cl)cc1 | 49% (inactive)
Cc1nn(C)c2c1c(C(F)(F)F)cc(=O)n2CC(=O)NCc1ccc(OC(C)C)cc1 | 90% (inactive)
COc1ccc(C(=O)Nc2nnc(S(=O)(=O)N3CCN(c4ccc(F)cc4)CC3)s2)cc1 | 56% (inactive)
CC1(C(=O)NC2CCCCC2)Cc2ccccc2C(=O)N1Cc1ccccc1Cl (stereo unspecified) | 43% (active)
Cc1ccc(CNC(=O)c2cc(-c3ccc(Cl)cc3)on2)cc1 | 93% (inactive)

SMILES | survival
COC(=O)c1ccc(CSc2nc3c([nH]c4ccccc43)c(=O)n2-c2cc(C)cc(C)c2)o1 | 8% (active)
CCOC(=O)/C(C#N)=C/C1=C(N)CC(C)(C)OC1 | 95% (inactive)
CN(Cc1ccccc1)c1ccc(-c2nc(-c3ccccn3)no2)cc1[N+](=O)[O-] | 34% (active)
COc1ccc(CNC(=O)CN2C(=O)COc3ccc(S(=O)(=O)N4CCOCC4)cc32)cc1 | 75% (inactive)
CCOC(=O)CCNC(=O)N1CCN(S(=O)(=O)c2ccc3c(ccn3C)c2)CC1 | 89% (inactive)
Clc1ccc(NC2CCCCC2)nn1 | 66% (active)
CCCN1C(C(=O)c2ccccc2)=C(OC(=O)c2ccc(C)cc2)c2ccccc2S1(=O)=O | 52% (inactive)
O=C(Nc1ccc2oc(-c3ccc(O)c(Br)c3)nc2c1)c1cc2ccccc2o1 | 49% (inactive)
Cc1c(Cl)cccc1NC(=O)c1cccc(NC(=O)N2CCSc3ncccc32)c1 | 80% (inactive)
CCOc1ccc(N2CC(NC(=O)c3ccc(S(=O)(=O)N4CCCCC4)cc3)CC2=O)cc1 (stereo unspecified) | 79% (inactive)
Clc1cccc(-n2ncc3c(NCCC4=CCCCC4)ncnc32)c1 | 37% (active)
Cc1ccc(NC(=O)Cn2cc(S(=O)(=O)N3CCC(C)CC3)c3ccccc3c2=O)c(Br)c1 | 84% (inactive)
COc1ccc(-c2nc3sc(CCNC(=O)c4ccccc4C)c(C)n3n2)cc1 | 77% (inactive)
COc1ccc(NC(=O)Cn2c(=O)n(-c3cc(C)cc(C)c3)c(=O)c3oc4ccccc4c32)cc1OC | 68% (inactive)
O=C1c2[nH]nc(-c3ccccc3O)c2C(c2ccc(F)cc2)N1CCO (stereo unspecified) | 78% (inactive)
Cc1ccc2nc(Cl)c3cc(C(=O)NC4CCCCC4)sc3c2c1 | 52% (inactive)
CC1Cc2ccccc2N1S(=O)(=O)c1nnc(NC(=O)c2ccccc2Br)s1 (stereo unspecified) | 23% (active)
Cc1noc(NS(=O)(=O)c2ccc(NC(=O)COc3ccccc3Br)cc2)c1C | 53% (inactive)
